KDM5B inh: blocks human KDM5B histone demethylase activity. Q9UGL1. KDM5B demethylase, FDH-coupled NADH fluorescence (FDH is formaldehyde dehydrogenase). Potency, µM (titrated, usually from 57.7 µM), most hits filed as inhibitors. actives 2.6% (n = 220,000). AID 1347165; active = well fitted inhibition curve with a large enough effect; also: 0% is about no effect; nearly all actives have a fitted effect of over 70% in size
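Compound dilutions met 200 nM (final) KDM5BΔAP for 10 min at room temperature before substrate addition. The substrate mix held 12.5 µM H3K4me3 with cofactors 25 µM α-ketoglutarate and 50 µM Fe²⁺. NADH signal gain over 30 min defined activity.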
Numbers without * were called inactive; i = inactive. Shown is part of a subset that was picked to be rich in hits. Potency is read from the fitted curve at half-maximal effect.

SMILES | KDM5B inh
O=C(c1cc(-n2cccn2)ccc1Cl)N1CCn2nc(CO)cc2C1 | i
COCCNC(=O)[C@@H]1Cc2cn(Cc3ccccn3)c3cccc(c23)[C@H](CC(C)C)N1 | i
CC1(C(=O)NC2CC2)CCCc2cnc(Nc3cccnc3)nc21 (stereo not given) | i
COc1ccc(CCn2c(SCC(C)C)nc3c2c(=O)n(C)c(=O)n3C)cc1 | i
CC1=C[C@@H](CN2CCC(CO)CC2)[C@H](C(C)C)C[C@H]1Cc1nnc(-c2cccnc2)o1 | i
CC(=O)N1CCn2cc(C(=O)Nc3ccc(Cl)cc3Cl)nc2C1 | i
FC(F)(F)c1cc(-c2cccs2)nc(S)n1 | i
COc1ccc2oc(=O)c(-c3nc(-c4ccccc4C)no3)cc2c1 | i
CC(Sc1nnc(N2CCOCC2)n1-c1cccc(F)c1)c1nc2ccccc2c(=O)[nH]1 (stereo not given) | i
CC1(C(=O)Nc2ccc(F)cc2)CN(Cc2ccccc2)Cc2ccc(N3CCOCC3)nc21 (stereo not given) | 32µM*
CCOC(=O)c1nn(Cc2ccc(OC)cc2)c2c1CN(C(=O)c1ccc3nc[nH]c3c1)CC2 | 32µM*
O=C(CCc1ncc(-c2ccccc2Cl)o1)NCC1CCCO1 (stereo not given) | i
CCCOCCNC(=O)c1c(C)noc1-c1ccc(OC(F)(F)F)cc1 | i
CCCc1noc(-c2cccn3c(CNC(=O)c4cc(Cl)ccc4F)nnc23)n1 | 22µM*
c1ccc(-c2nc(-c3ccncc3)n[nH]2)nc1 | i
CCN(CC)C(=O)c1c(C)sc2ccn(Cc3ccc(F)cc3)c(=O)c12 | 25µM*
O=C(NC1CCN(c2cc(-c3cccs3)[nH]n2)C1)c1ccccc1Cl (stereo not given) | 14µM*
CC(C)NC(=O)N1CCC2(CC1)CN(C(=O)c1ccnc(N)c1)Cc1ccccc1O2 | 79µM*
COc1ccc(NC(=O)N2CCN(Cc3ccc(C)cc3)CC2)cc1 | i
S=C(NCc1ccco1)Nc1ccc(Br)cc1 | i
O=C(CN1C(=O)NC(c2ccccc2Cl)C2=C1COC2=O)Nc1ccc(F)cc1F (stereo not given) | i
Cc1ccc(-n2c3c(c(=O)[nH]c2=O)C(C(F)(F)F)(C(F)(F)F)N=C(c2ccncc2)N3)cc1 | i
Cc1ccc(SCc2ccc(C(=O)Nc3ccccc3C)cc2)cc1 | i
Fc1ccc(-c2noc([C@@H]3Cc4nc[nH]c4CN3Cc3cc4ccccc4o3)n2)cc1Cl | 28µM*
Cc1ccc(S(=O)(=O)N2CCN(CCNC(=O)c3ccc(S(=O)(=O)N(C)C)cc3)CC2)cc1 | i
SMILES | KDM5B inh
CCOc1ccccc1C(=O)NCCc1noc(-c2ccccc2)n1 | i
O=C(Cn1c(=O)c2c(ncn2C2CCCC2)n(Cc2ccccc2)c1=O)N1CCOCC1 | i
O=C(O)C1Cn2cccc2C(=O)N1Cc1cccnc1 (stereo not given) | i
CCc1cccc(NC(=O)CSc2nc3c(=O)[nH]cnc3n2CC)c1 | i
COCCNC(=O)c1nc(-c2ccc(F)cc2)c2ccccn12 | 40µM*
COc1cccc(-c2ccnc3nc(CC(C)C)nn23)c1 | 25µM*
CCOC(=O)N1CCC(N2CCc3nc(-c4ccc(Cl)cc4)[nH]c3C2)C1 (stereo not given) | 22µM*
O=C(Oc1cccc(OC(=O)c2ccc(Cl)cc2Cl)c1)c1ccc(Cl)cc1Cl | i
Cc1sc2nc(CN3CCOCC3)nc(N(C)CC(=O)Nc3cccc(F)c3)c2c1C | i
CC1(C)CC(NC(=S)NCc2ccc(F)cc2)CC(C)(C)N1 | i
Cc1noc(C)c1-c1cc2cc(CO)oc2c(-c2ccc([S+](C)(=O)[O-])cc2)n1 | 35µM*
O=C(Cn1cnc(S(=O)(=O)N2CCOCC2)c1)Nc1cccc(-c2ccno2)c1 | i
COC(=O)c1ccc2c(c1)nc1n2[C@@H](CNC(=O)C2CC2)COC1 | i
Cn1cc(CN2C[C@@H]3C[C@H](C2)c2ccc(NC(=O)c4cccs4)c(=O)n2C3)c2ccccc21 | 25µM*
CC(C)CC(CNC(=O)c1nn(-c2ccccc2)c(=O)c2ccccc12)N1CCOCC1 (stereo not given) | i
Cc1noc2c(-c3cccnc3N3CCOCC3)cc(-c3ccccc3)nc12 | 35µM*
Cc1[nH]c2ccc(C(=O)NCCNC(=O)c3ccc(C(F)(F)F)cc3)cc2c1C | i
CN(C1CCCCC1)S(=O)(=O)c1ccc2c(c1)c(=O)n(CC(=O)N1CCCCCC1)c(=O)n2C | i
COc1ccc(S(=O)(=O)Oc2ccc3c(c2)O/C(=C\c2cccc(OC)c2)C3=O)cc1 | i
CNc1ncc(C(=O)N2CCCC(CCc3ccc(F)cc3)C2)cn1 (stereo not given) | 20µM*
CC(C)NC(=O)c1nc(C(C)(C)C)c2ccccn12 | 112µM*
O=C1CC2(CCN(CC3CCCCC3)CC2)Oc2ccccc2N1c1ccccc1 | i
O=C(Cc1ccccc1)N1CCC(Oc2cnc3c(ccn3-c3cncnc3)c2)CC1 | i
CCOC(=O)C1=C(C)Nc2nc(SCc3ccccc3)nn2C1c1ccc(C)cc1 (stereo not given) | i
O=C(Nc1cccc(F)c1)N1Cc2[nH]cnc2C[C@H]1c1nc(-c2ccncc2)no1 | i
SMILES | KDM5B inh
Cn1c(=O)c2c(nc(Cl)n2Cc2c(Cl)cccc2Cl)n(C)c1=O | i
COC(=O)C1(C(=O)OC)C(c2ccccc2)CC(=O)CC1c1ccccc1 (stereo not given) | i
CC1(C)CC(NC(=O)c2cc(C3CC3)nc3ccccc23)CC(C)(C)N1 | i
O=C(NC1CCOCC1)c1ccc2c(c1)OCCN(c1ccccc1)C2 | i
O=C(NCc1nc(-c2cccs2)no1)c1ccc2c(c1)OCO2 | i
COc1ccc(CNC(=O)c2ccc3ccccc3c2)cc1 | i
O=C(NC1CCCN(c2cc(-c3ccc(F)cc3)[nH]n2)C1)c1c[nH]c2ccccc12 (stereo not given) | i
CSc1ccccc1C(=O)NC(C)c1ccc(F)cc1 (stereo not given) | i
Cc1ccc(-c2cc3c(=O)n(CCNC(=O)c4ccc(F)c(F)c4)ccn3n2)c(C)c1 | i
Nc1ccccc1C1CC1(Cl)Cl (stereo not given) | i
Cc1noc2c(NC3CCC(O)CC3)cc(-c3cccs3)nc12 (stereo not given) | i
CCCCS(=O)(=O)NCCc1ccc(C(=O)O)cc1 | i
Cc1cc(-c2cc3c(cn2)CN(Cc2ccccc2O)CCN3)ccn1 | i
CC(=O)N1CCN(C(=O)c2c[nH]c3ncccc23)CC1 | i
COc1cc2c(cc1OC)C(C[C@H]1CN(C(=O)Cc3ccccc3)CC[C@H]1CC(=O)O)=NCC2 | i
Cc1ccc(/C=C/C(=O)NCC(C)C)cc1 | i
Cc1ccccc1C(=O)N/N=C/c1sccc1C | i
CCOc1ccccc1C(=O)NC1CCN(c2cc(-c3ccc(OC)cc3)[nH]n2)C1 (stereo not given) | 13µM*
O=C1CC2(CCN(S(=O)(=O)c3ccccc3)CC2)Oc2cc(Cl)ccc21 | i
CCc1noc(-c2ccn3c(CNC(=O)c4ccncc4)nnc3c2)n1 | 25µM*
COc1cccc(S(=O)c2c(C)cc(C)cc2C)c1 (stereo not given) | i
CCCSc1nc2c(c(=O)[nH]c(=O)n2C)n1Cc1cccc(Br)c1 | i
COC(=O)[C@H](Cc1ccc(OC)cc1)NC(=O)[C@H]1CN(C(C)=O)CCN1C(=O)C1CCCCC1 | i
COCCNC(=O)c1ccc2c(c1)N(C)C(CC(=O)N1CCC(O)CC1)CO2 (stereo not given) | 28µM*
COc1nc2ccccc2nc1CCC(=O)N[C@H]1COC[C@H]1Cc1cc(C)no1 | 28µM*
CCCCn1nc(C(=O)N2CCC(C(=O)N3CCc4ccccc4C3)CC2)c2ccccc2c1=O | i

Assay outcomes: PubChem, National Center for Advancing Translational Sciences (NCATS)
